# APOBEC3G inh – APOBEC3G DNA deaminase inhibitors, primary screen, biochemical, fluorescence, single-stranded DNA substrate, uHTS; recombinant A3G, ssDNA deamination FAM/TAMRA fluorescence; inhibition, % at 20 µM; actives 0.28% (n = 330,000); AID 493012, 2011;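 active = inhibition of at least 40% at 20 µM, with no more than 30% in the related APOBEC3A deaminase screen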;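 note: plate controls were DMSO wells with A3G for no effect and wells lacking A3G enzyme for full effect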
# PABP polyA inh – PABP poly(A) RNA binding inhibitors, primary screen, biochemical, fluorescence polarization, uHTS; Polyadenylate-binding protein 1 (Homo sapiens), P11940; actives 1% (n = 290,000); AID 2014, 2009; calls only at 35 µM;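 note: calls also rest on retests at 20 µM and on dose response follow-up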
# eIF4H FP inh – human eIF4H binding inhibitors, primary screen, translation initiation inhibitor project, biochemical, uHTS, fluorescence polarization. Eukaryotic translation initiation factor 4H (Homo sapiens), Q15056. eIF4H fluorescence polarization binding assay. inhibition, % at 35 µM. actives 0.94% (n = 290,000). AID 2012, 2009;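 note: calls also rest on retests at 20 µM and on dose response follow-up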
# PABP1 MLLE inh – inhibitors of PABP1 MLLE–PAM2 peptide binding, primary screen, biochemical, fluorescence polarization, FITC-PAM2, GST-MLLE; AID 588489, 2011; actives 0.36% (n = 360,000); inhibition, % at 20 µM; Polyadenylate-binding protein 1 (Homo sapiens), P11940; in the data active = inhibition above about 35%, passing the limit was not always enough;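 note: plate controls were DMSO wells with GST-MLLE for no effect and wells lacking GST-MLLE protein for full effect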
# PHOSPHO1 block – PubChem AID 1565. Phosphoethanolamine/phosphocholine phosphatase (Homo sapiens), Q8TCT1. recombinant PHOSPHO1, absorbance phosphatase assay. inhibition, % at 13.3 µM. actives 1.1% (n = 290,000); in the data active = inhibition above about 60%
# APOBEC3A inh – APOBEC3A ssDNA deaminase inhibitors, primary screen, selectivity assay for APOBEC3G inhibitor project, biochemical, FAM/TAMRA oligo cleavage fluorescence; DNA dC->dU-editing enzyme APOBEC-3A (Homo sapiens), P31941; AID 493011, 2011; recombinant A3A, FAM/TAMRA ssDNA deamination fluorescence; actives 0.41% (n = 330,000); inhibition, % at 20 µM;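 active = at least 40% inhibition at 20 µM here, with at most 30% in a related deaminase screen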;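 note: plate controls were A3A with DMSO for no effect and wells lacking A3A enzyme for full effect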
# A3G conf – APOBEC3G deaminase inhibitor retest, confirmation, biochemical, fluorescence, single-stranded DNA substrate, single concentration; shares compounds with APOBEC3G inh; recombinant A3G ssDNA deaminase, UDG/FAM-TAMRA fluorescence; inhibition, % at 20 µM; actives 72% (n = 890);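 active = inhibition reaching a set limit in any replicate at 20 µM, the limit being 80% of the first screen's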
# UDG A3G counter – E. coli UDG inhibitors, confirmation, counter-screen for APOBEC3G inhibitor project, biochemical, single concentration, fluorescence, FAM/TAMRA oligo. UDG counterscreen. shares compounds with APOBEC3G inh. 710 tested, under 10 active. inhibition, % at 20 µM;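 active = compounds giving 40% or more inhibition at 20 µM in any one of the three replicates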;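 note: plate controls were DMSO wells with UDG and oligo for no effect and DMSO wells lacking both for full effect; inhibitors lower the FAM signal released by uracil excision and alkaline cleavage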
# Target sequence (P12295 whole entry, looked up): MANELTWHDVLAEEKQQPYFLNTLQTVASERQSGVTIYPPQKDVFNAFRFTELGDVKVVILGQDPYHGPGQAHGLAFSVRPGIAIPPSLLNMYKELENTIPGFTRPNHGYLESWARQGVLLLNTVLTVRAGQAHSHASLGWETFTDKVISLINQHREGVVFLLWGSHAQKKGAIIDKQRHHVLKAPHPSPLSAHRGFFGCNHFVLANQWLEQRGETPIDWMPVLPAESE
# * marks the source's active call; other numbers are inactive results; i = inactive; u = inconclusive; x = no result shown; + = active, no number. This is a sample that favours compounds with a hit; in the whole collection about 2.6% have one here. Unless noted, the rule behind the calls is not given here.
SMILES,APOBEC3G inh,PABP polyA inh,eIF4H FP inh,PABP1 MLLE inh,PHOSPHO1 block,APOBEC3A inh,A3G conf,UDG A3G counter
O=C(CCCNC(=O)/C(=C/c1ccc(F)cc1)NC(=O)c1ccccc1)OCc1ccccc1,-4.2,i,-1.8,-3.2,1.8,-1.4,x,x
CCN(Cc1ccccc1)C(=O)c1ccc(N(C)S(=O)(=O)c2ccc(C)cc2)cc1,-6.9,x,x,-1.6,x,-1.3,x,x
COc1cc(NCCCCCCN)c2ncccc2c1OC,x,x,x,18.4,x,x,x,x
Cn1c(=O)n(C)c2cc(S(=O)(=O)Nc3ccccc3C(=O)O)ccc21,56.2*,i,-10.8,-6.8,44.9,3.7,2.5,x
CCOCCN1CCN(C2c3ccccc3CSc3ccccc32)CC1 (centres undefined),-6.6,x,x,7.8,x,-3.5,x,x
O=C(NNc1ccc(O)cc1)c1ccc(Br)cc1,52.7*,i,9.8,33.1,37.9,-2.6,18.9,-2.1
COc1ccccc1/C=C/C=N/n1c(-c2ccncc2)n[nH]c1=S,46.9*,u,31.9,-28.4,78.7*,-6.0,79.5*,4.5
COc1cc(/C=N/n2c(-c3n[nH]c4c3CCC4)n[nH]c2=S)cc(OC)c1O,54.2*,i,-3.8,-4.7,-64.2,-1.5,68.4*,-2.0
CCN1/C(=C2/SC(=S)N(C)C2=O)C=Cc2cc(C)ccc21,2.8,x,x,-9.0,x,6.9,x,x
COc1ccccc1CCC(=O)NNC(=O)c1cccs1,-3.8,x,x,-16.2,x,-4.1,x,x
c1ccc(OCc2nnc3sc(-c4cccs4)nn23)cc1,67.3*,i,-0.8,16.1,60.8*,3.6,34.2*,-36.1
CCC(Sc1nc(N)cc(N)n1)C(=O)O (centres undefined),44.1*,i,-1.8,-1.9,-2.1,2.4,3.7,x
COc1cc(/C=N/n2cc(-c3ccccc3)[nH]c2=S)cc(OC)c1O,45.7*,i,-14.4,22.1,24.6,-14.4,85.0*,0.9
CCC(c1nnnn1CC1CCCO1)N(CCCO)Cc1cc2cccc(C)c2[nH]c1=O (centres undefined),-0.4,i,-11.5,25.0,26.3,2.1,x,x
C=CCSC1=N/C(=C\c2cc(OCC)c(OC(C)=O)c([N+](=O)[O-])c2)C(=O)S1,0.8,i,95.5,27.0,7.4,8.0,x,x
CC(C)c1ccc(NNC(=O)C2CCC2)cc1,49.9*,i,-7.7,6.4,7.2,3.7,16.9,x
Cc1nnc(SCC(=O)NC(=O)NCc2ccco2)s1,-2.0,i,-3.2,11.3,24.4,4.1,x,x
Cc1ccccc1C(=O)NN(C)c1nc2ccccc2nc1C(F)(F)F,-4.5,i,2.6,2.2,40.3,0.0,x,x
S=c1[nH]nc(-c2ccncc2)n1/N=C/C=C/c1ccccc1,63.4*,i,-1.2,-24.5,92.7*,-4.6,90.2*,-4.4
Nc1scc2c(C(=O)N/N=C/c3ccc(Cl)cc3)nn(-c3ccccc3)c(=O)c12,50.9*,i,46.7,-6.7,101.1*,-4.7,+,-1.4
CCCCCC(=O)N(O)C1CC(=O)N(c2ccccc2)C1=O (centres undefined),41.7*,i,-3.5,28.0,4.9,-0.1,43.4*,6.7
Cc1ccc(NC(=O)CSc2cn[nH]n2)cc1,-4.8,i,-5.2,6.2,23.9,0.7,x,x
CCOC(=O)c1[nH]c2ccc(OC)cc2c1NC(=S)N1CCN(c2cccc(C)c2C)CC1,-11.9,i,9.2,-7.1,-3.4,-4.1,x,x
CCOC(=O)[C@H]1[C@H]2COc3ccc(Br)cc3[C@@H]2N2C(=O)CN(Cc3ccc(C)cc3)C(=O)[C@@]12C,-10.0,x,x,-7.3,x,-1.2,x,x
CCOc1cc(/C=C2\CCCc3c2nc2ccccc2c3C(=O)O)ccc1OC,47.8*,u,u,i,19.0,21.4,17.8,x
SMILES,APOBEC3G inh,PABP polyA inh,eIF4H FP inh,PABP1 MLLE inh,PHOSPHO1 block,APOBEC3A inh,A3G conf,UDG A3G counter
Clc1ccc(Cl)c(-c2nn3c(COc4ccccc4)nnc3s2)c1,45.9*,i,-0.3,20.9,51.6,7.0,51.0*,3.1
COc1cc2c(cc1OC)CN(C(=O)c1ccc(N3CCCC3)c([N+](=O)[O-])c1)CC2,-3.2,x,x,10.4,x,-1.4,x,x
Cc1c(C(=O)Nc2c(C)n(C)n(-c3ccccc3)c2=O)oc2c(Cl)cccc12,-6.5,i,3.8,3.5,41.4,0.2,x,x
O=[N+]([O-])c1ccc2c(c1)[nH]c(=S)n2-c1ccccc1,41.0*,i,-7.7,-31.4,31.7,-0.6,54.2*,-3.0
Cn1nnnc1SCC(=O)Nc1ccc(Cl)c(S(=O)(=O)N2CCOCC2)c1,-3.0,i,-7.3,-8.7,36.8,4.4,x,x
COc1cccc(/C=N/n2c(-c3cc(C)[nH]n3)n[nH]c2=S)c1O,52.7*,i,-0.8,-7.0,-18.7,-3.6,84.8*,5.9
CCCc1cc(=O)oc2c(CN3CCCC3)c(O)ccc12,-3.7,i,31.0,1.9,-3.8,-3.2,x,x
Cc1c(O)nc2ccccn2c1=O,-5.4,i,-12.1,9.9,-31.2,-3.9,x,x
NC(c1ccccc1)c1csc(Nc2ccc(S(N)(=O)=O)cc2)n1 (centres undefined),x,x,x,-6.5,x,x,x,x

# Compound activity from PubChem.
